Laboratory results from PubChem BioAssay AID504834 (National Center for Advancing Translational Sciences (NCATS), 2011).
About 22,000 (6.9%) of roughly 320,000 compounds were called active. Inconclusive results (about 27%) are left out. Calls come from the whole dose curve; as a rule, active = well fitted inhibition curve with a large enough effect; inconclusive = small, poorly fitted or top-dose-only effect, or another doubt; inactive = no such curve, though single readings can be large or run the other way. Shown is part of a subset that was picked to be rich in actives. Entries that show only a call come without a potency.

experiment: Primary qHTS for delayed death inhibitors of the malarial parasite plastid, 96 hour incubation; conditions: P. falciparum luciferase reporter growth; series mostly up to 28.7 µM
In short: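 Cell-based qHTS: luciferase-tagged P. falciparum in erythrocytes (2% hematocrit, 0.05% parasitemia final) incubated with compounds for 96 hours, 37 C, 5% CO2; luciferase detection reagent then added and luminescence measured.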
Potency is the fitted concentration of half-maximal effect.

Row | SMILES | Potency
1 | CCOc1cccc(SCc2noc(C(=O)NC(C)C)c2C(=O)O)c1 | inactive
2 | CCN1C(=S)N[C@@H](c2cccc(C(F)(F)F)c2)C(C(=O)OC)=C1C | inactive
3 | C=CCn1c(SCc2ccccc2)nc2c1c(=O)[nH]c(=O)n2C | inactive
4 | COc1cccc(N(CC(=O)NC2CCCC2)C(=O)CCCC(=O)Nc2ccccn2)c1 | inactive
5 | CC(C)CN(C(=O)c1cccc(S(=O)(=O)N2CCCCC2)c1)C1CCS(=O)(=O)C1 (centres undefined) | inactive
6 | O=c1cc(N2CCCCC2)c(-c2ccccc2)nn1Cc1cccc(F)c1 | 11.7 µM (active)
7 | COc1ccc(S(=O)(=O)Nc2ccccc2C(=O)N2CCCC2)cc1C | inactive
8 | Cc1ccccc1OC(=O)Cn1c(C(F)(F)F)nc2ccccc21 | inactive
9 | COc1ccc(CN2CCN(C(=O)c3cc(C4CC4)nn3-c3ccccc3)CC2)cc1F | 11.7 µM (active)
10 | COc1ccc(-c2[nH]ncc2CN(Cc2nccn2C)C(C)C)cc1F | inactive
11 | COc1ccc(Cl)cc1NC(=O)CNc1ccccc1F | inactive
12 | CCOC(=O)N1CCN(S(=O)(=O)c2ccc(-n3cnnn3)cc2)CC1 | inactive
13 | Cc1csc(NC(=S)Nc2cccc(Cl)c2)n1 | inactive
14 | O=C(CN1CCN(c2ccc(F)cc2)CC1)Nc1ccccc1 | inactive
15 | CNc1ccc([N+](=O)[O-])cc1C(=O)O | inactive
16 | N#Cc1c(-c2ccccc2)cc(-c2ccccc2)nc1SCC(=O)O | inactive
17 | CC(=O)C1=C(O)C(=O)N(c2ccc(Br)cc2)C1c1ccc([N+](=O)[O-])cc1 (centres undefined) | inactive
18 | Cc1cc(C(=O)N/N=C/c2ccccc2[N+](=O)[O-])c(C)o1 | inactive
19 | Cc1ccc(NC(=O)CSc2nnc(COc3ccccc3C)o2)cc1 | inactive
20 | Cc1ccc(C(=O)NCC(=O)OCC(=O)Nc2cccc(S(=O)(=O)N3CCCC3)c2)cc1C | inactive
21 | CCC(C)Sc1nc2c(cnn2-c2ccc(F)cc2)c(=O)[nH]1 (centres undefined) | inactive
22 | O=C(O)CSc1ccc(S(=O)(=O)N2CCCC2)cn1 | inactive

Row | SMILES | Potency
23 | CCn1ccnc1CN(C)C(=O)c1cc(COc2ccc(Cl)cc2OC)on1 | 3.7 µM (active)
24 | Cc1c(NC(=O)C(C)Oc2cccc(Cl)c2)c(=O)n(-c2ccccc2)n1C (centres undefined) | inactive
25 | CN(C)S(=O)(=O)c1cccc(NC(=O)Cc2ccsc2)c1 | inactive
26 | O=C(CCCCCNC(=O)c1ccccc1)N/N=C/c1ccccc1 | 1.47 µM (active)
27 | Cc1cccc(C(=O)NC(=S)N(C)C2CCCCC2)c1 | inactive
28 | CCC1CCCCN1C(=O)CSc1nc2c(c(=O)n(C)c(=O)n2C)n1C (centres undefined) | inactive
29 | O=C(CCc1nnc(Cc2ccc3c(c2)OCO3)o1)NCCc1ccccc1Cl | inactive
30 | CCCCN(C(=O)C(CCSC)N1C(=O)c2ccccc2C1=O)c1c(N)n(CCC)c(=O)[nH]c1=O (centres undefined) | inactive
31 | O=C(COC(=O)c1ccccn1)NNC(=O)c1ccc([N+](=O)[O-])cc1 | inactive
32 | CCOc1ccc(C(=O)NC2CCN(S(=O)(=O)CC)CC2)cc1 | 2.33 µM (active)
33 | CC(=O)NCC(=O)N1CCC(n2nccc2NC(=O)CCCc2ccccc2)CC1 | inactive
34 | CN(CCO)c1ccc(/C=N/Nc2nncc3ccccc23)cc1 | inactive
35 | O=c1[nH]n(-c2cccc(Cl)c2)c2ncccc12 | inactive
36 | CCOCCCNC(=O)C1(O)c2cc(Br)ccc2NC(=O)N1c1ccc(C)c(C)c1 (centres undefined) | inactive
37 | Cc1ccc(N=Nc2c(C)[nH]n(-c3ccccc3)c2=O)cc1 | inactive
38 | O=C(Nc1ccccc1-c1nc2ccccc2[nH]c1=O)c1cccs1 | inactive
39 | CC(=O)C1=C(C)NC(=O)NC1c1ccc2c(c1)OCO2 (centres undefined) | inactive
40 | O=C(NCCCN1CCOCC1)c1ccc([N+](=O)[O-])cc1[N+](=O)[O-] | inactive
41 | CCOCC(=O)Nc1sc2c(c1C(=O)OCC)CCCC2 | inactive
42 | CCCCCCSc1ccc([C@@H]2[C@@H]3C(=O)N(CC)C(=O)[C@@H]3[C@]3(C(=O)OC)CCCCN23)cc1OC | 6.57 µM (active)
43 | CCc1nnc(NC(=O)CSc2nc3c(c(=O)n2-c2ccccc2OC)SCC3)s1 | 8.28 µM (active)
44 | COc1ccccc1-c1nn(Cc2ccccc2)cc1C(=O)N1CCN(c2ncccn2)CC1 | 13.1 µM (active)

Row | SMILES | Potency
45 | COc1cc(NS(=O)(=O)c2ccc(NC(=S)NC(=O)c3ccc(Br)cc3)cc2)ncn1 | inactive
46 | CCN(CC)C(=O)c1ccc(O)c(OC)c1 | inactive
47 | O=C(c1cccs1)N1CCN(C(=O)N2CCOCC2)CC1 | inactive
48 | O=C(COc1cccc2c1CCNC2=O)NC1CCCCC1 | inactive
49 | C/C(=N\NC(=O)c1ccccc1F)c1ccccn1 | inactive
50 | CCCCNC(=O)N(O)C1N(/N=C/c2ccc(N(C)C)cc2)C(=S)SC1(C)C (centres undefined) | inactive
51 | CC(C)CN(C(=O)CSc1nncn1C)C1CCS(=O)(=O)C1 (centres undefined) | inactive
52 | CCC(CC)C(=O)Nc1cccc(C(=O)N2CCCC2)c1 | 8.28 µM (active)
53 | Cc1noc(C)c1COc1ccc(C(=O)NCCOc2ccccc2)cc1 | inactive
54 | O=S(=O)(c1cccs1)N1CCN(Cc2ccccc2)CC1 | inactive
55 | CCSc1nc(O)c(C(c2cccc(OC)c2)c2c(O)nc(SCC)[nH]c2=O)c(=O)[nH]1 | inactive
56 | Cn1c(=O)c2c(SCC(=O)N3CCOCC3)nc(C3CC3)nc2n(C)c1=O | inactive
57 | Cc1nc(COc2cccc(Cl)c2)sc1C(=O)/C=C/N(C)C | inactive
58 | CC(=O)Nc1ccc(S(=O)(=O)NC2Cc3ccccc3C2)cc1 | inactive
59 | COc1cccc(CCNC(=O)c2cccc(NC(=O)C3=C(C)OCCS3)c2)c1 | 11.7 µM (active)
60 | CCOC(=O)C1CCc2nc3ccccc3c(=O)n21 (centres undefined) | inactive
61 | CC(=O)CC[C@@H](C)O[C@@H]1OC(C)[C@H](O)CC1O (some centres undefined) | inactive
62 | O=C(COc1ccc(Cl)cc1)NCCC1=CCCCC1 | inactive
63 | Cc1cccc(N2CCN(c3ccc(C(N)=O)cc3[N+](=O)[O-])CC2)c1C | inactive
64 | Cc1ccc2[nH]cc(CCNC(=O)C3CCCCC3)c2c1 | inactive
